Screening results from PubChem BioAssay.
mHTT CaM bind: mHTT-calmodulin interaction abrogation; P42858; inhibition, % at 15 µM; hit rate 3.6% among 190,000; AID 1671202; AlphaScreen His-mHTT/GST-CaM binding, luminescence;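 also: 0% = both proteins with DMSO and 100% = one protein alone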
Target sequence (P42858 whole entry, looked up, stated change not applied): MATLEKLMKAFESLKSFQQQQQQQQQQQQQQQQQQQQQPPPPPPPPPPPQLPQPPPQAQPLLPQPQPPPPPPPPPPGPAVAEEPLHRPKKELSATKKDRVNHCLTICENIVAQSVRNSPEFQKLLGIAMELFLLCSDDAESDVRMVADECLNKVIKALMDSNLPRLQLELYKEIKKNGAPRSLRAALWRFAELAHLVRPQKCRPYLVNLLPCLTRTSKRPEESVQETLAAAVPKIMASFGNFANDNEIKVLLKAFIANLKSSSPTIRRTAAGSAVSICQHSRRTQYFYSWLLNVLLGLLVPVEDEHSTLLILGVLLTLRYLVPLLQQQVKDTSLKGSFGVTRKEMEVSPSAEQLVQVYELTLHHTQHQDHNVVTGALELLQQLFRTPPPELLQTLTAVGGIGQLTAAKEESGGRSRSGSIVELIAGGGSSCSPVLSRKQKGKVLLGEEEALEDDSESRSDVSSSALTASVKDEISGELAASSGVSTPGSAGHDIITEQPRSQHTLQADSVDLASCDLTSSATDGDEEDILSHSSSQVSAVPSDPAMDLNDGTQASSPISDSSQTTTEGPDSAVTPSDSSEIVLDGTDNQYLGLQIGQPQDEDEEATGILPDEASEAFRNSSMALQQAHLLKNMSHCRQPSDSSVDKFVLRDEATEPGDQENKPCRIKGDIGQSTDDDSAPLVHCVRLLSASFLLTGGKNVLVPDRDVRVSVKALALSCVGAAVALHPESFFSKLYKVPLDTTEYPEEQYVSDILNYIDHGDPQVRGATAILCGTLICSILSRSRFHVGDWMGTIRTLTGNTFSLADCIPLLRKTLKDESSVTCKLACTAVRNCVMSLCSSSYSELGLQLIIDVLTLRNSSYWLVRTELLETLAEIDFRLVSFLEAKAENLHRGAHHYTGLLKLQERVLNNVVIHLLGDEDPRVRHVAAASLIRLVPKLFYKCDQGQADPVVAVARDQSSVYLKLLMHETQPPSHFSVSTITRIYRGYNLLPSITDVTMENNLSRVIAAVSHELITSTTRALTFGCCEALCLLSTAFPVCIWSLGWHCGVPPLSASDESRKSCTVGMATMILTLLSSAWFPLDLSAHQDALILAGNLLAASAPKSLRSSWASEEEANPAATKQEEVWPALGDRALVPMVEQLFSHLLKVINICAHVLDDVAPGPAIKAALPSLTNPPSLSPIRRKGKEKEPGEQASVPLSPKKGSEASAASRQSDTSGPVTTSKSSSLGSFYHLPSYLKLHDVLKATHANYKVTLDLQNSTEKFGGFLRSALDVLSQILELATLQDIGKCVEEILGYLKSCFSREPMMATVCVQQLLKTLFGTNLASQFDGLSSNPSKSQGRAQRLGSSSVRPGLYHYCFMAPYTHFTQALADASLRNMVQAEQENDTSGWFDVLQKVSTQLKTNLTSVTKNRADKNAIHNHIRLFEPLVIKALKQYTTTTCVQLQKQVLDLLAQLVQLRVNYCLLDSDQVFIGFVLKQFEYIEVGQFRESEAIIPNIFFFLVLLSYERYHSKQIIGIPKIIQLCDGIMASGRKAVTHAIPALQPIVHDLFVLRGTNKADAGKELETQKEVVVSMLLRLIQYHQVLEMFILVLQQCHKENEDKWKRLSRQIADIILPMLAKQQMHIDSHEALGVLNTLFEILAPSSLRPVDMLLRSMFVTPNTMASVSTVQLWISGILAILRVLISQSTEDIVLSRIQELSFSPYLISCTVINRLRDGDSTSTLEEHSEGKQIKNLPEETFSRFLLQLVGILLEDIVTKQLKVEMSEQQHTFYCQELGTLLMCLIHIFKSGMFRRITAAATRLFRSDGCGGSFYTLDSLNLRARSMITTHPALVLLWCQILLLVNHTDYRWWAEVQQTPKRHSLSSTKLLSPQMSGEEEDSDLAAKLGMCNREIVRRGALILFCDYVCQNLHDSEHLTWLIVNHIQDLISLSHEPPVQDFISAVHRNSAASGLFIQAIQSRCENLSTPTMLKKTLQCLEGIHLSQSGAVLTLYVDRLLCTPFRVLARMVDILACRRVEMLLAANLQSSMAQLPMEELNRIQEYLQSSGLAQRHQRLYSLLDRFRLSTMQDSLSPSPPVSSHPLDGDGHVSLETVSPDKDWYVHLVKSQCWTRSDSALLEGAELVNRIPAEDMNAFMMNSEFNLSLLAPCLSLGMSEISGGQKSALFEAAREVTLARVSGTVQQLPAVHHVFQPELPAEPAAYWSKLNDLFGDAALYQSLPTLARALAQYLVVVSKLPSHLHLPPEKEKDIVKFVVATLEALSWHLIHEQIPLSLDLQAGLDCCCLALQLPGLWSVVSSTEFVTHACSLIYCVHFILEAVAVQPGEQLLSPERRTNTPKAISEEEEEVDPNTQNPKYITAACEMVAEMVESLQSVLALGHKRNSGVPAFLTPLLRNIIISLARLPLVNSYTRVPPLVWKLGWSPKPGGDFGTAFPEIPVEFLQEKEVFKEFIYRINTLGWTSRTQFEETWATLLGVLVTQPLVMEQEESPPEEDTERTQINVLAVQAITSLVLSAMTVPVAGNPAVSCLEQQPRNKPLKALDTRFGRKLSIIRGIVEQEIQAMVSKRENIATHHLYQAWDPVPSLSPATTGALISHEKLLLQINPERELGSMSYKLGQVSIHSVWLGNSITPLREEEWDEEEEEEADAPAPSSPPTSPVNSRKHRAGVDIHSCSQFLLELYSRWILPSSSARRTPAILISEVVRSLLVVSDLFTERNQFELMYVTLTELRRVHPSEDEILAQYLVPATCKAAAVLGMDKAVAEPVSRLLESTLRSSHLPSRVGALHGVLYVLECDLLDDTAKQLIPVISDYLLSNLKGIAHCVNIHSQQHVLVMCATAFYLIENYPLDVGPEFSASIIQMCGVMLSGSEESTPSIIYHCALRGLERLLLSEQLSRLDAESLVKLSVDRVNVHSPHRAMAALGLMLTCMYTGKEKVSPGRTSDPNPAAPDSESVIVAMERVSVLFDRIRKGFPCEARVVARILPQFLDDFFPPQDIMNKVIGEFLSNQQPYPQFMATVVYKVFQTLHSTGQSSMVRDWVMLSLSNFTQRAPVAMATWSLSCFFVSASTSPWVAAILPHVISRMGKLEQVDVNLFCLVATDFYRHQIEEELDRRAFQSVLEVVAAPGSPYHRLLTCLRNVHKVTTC
Pf apPOL inh: Pf-apPOL DNA polymerase inhibition | Recombinant Pf-apPOL, molecular beacon fluorescence, 1.5 h | inhibition, % at 10 µM | hit rate 0.25% among 210,000 | AID 1794808
Active calls of the source: *; . = not tested or not shown. Most compounds without a hit are left out; they make up all but 3.6% or so of the library. Rule as the data show it: active = inhibition above about 50%; inactive = the rest.

SMILES	mHTT CaM bind	Pf apPOL inh
COc1cc(-c2nc3ccccn3c2N=Cc2cn[nH]c2-c2ccccc2)ccc1O	34.0	-9.2
Cc1ccc(-c2c([C@H]3[C@@H]4C=CCC[C@@]4(C)C(=O)N3Cc3ccccc3)ccc3ccccc23)cc1	33.8	0.0
COc1cccc(C(=O)N2CCN(c3cc(Cl)ccc3C)CC2)c1OC	100.2*	-0.5
CCN(CC)S(=O)(=O)c1ccc(NC(=O)c2oc3c(c2C)C(=O)CC(C)(C)C3)cc1	6.6	-0.3
N=C1S/C(=C\c2ccc(-c3ccc(Cl)cc3C(=O)O)o2)C(=O)N1c1nccs1	75.0*	-1.8
CC(C)(C)OC(=O)Cn1c2ccccc2c2cc(N)ccc21	73.2*	-4.3
OC(COCc1ccccc1)Cn1cnc2ccccc21 (stereo not drawn)	-9.0	3.3
Cc1cccc(-c2nc(C3CCN(C(=O)c4ccc(F)c(F)c4)CC3)no2)c1	29.3	0.5
Cn1cnnc1SCC(=O)N1N=C(c2cccs2)CC1c1ccc(F)cc1 (stereo not drawn)	-7.3	-1.0
CCN(CC)C(=O)CC(c1ccc(OC)cc1)c1c(OC)cc(OC)c2ccc(=O)oc12 (stereo not drawn)	31.9	-1.1
O=C(NCc1cccnc1)c1ccc(S(=O)(=O)Nc2ccc3c(c2)OCO3)o1	-8.7	-1.2
CC1CCN(c2ncc3c(n2)CCN(Cc2ccc(Br)cc2)C3)CC1	53.5*	-6.8
COc1ccc(OC)c(C2N(c3ccc(Cl)cc3)C(=O)C3CCCN32)c1 (stereo not drawn)	73.0*	-1.0
O=C(NCc1ccco1)N1CCC(n2c(-c3ccco3)nc3cccnc32)C1 (stereo not drawn)	22.4	3.3
O=C(CS(=O)(=O)c1cccc2nsnc12)Nc1cccc(C(F)(F)F)c1	4.0	-2.4
O=C1C(=Cc2cc(Cl)cc3c2OCOC3)Oc2c1ccc(O)c2CN1CCOCC1	8.9	3.9
CCc1ccc(NC(=O)C2CCc3sc(C(=O)N4CCOCC4)cc3C2)cc1 (stereo not drawn)	7.9	-5.6
CC1=C(C(=O)Nc2cccnc2)C(c2ccc(O)cc2)n2ncnc2N1 (stereo not drawn)	-1.0	-2.0
COc1ccc(-c2c3c(=O)n(C)c(=O)n(C)c3cn2-c2ccccc2O)cc1	21.0	92.3*
Cc1cccc(C2CCCN2C(=O)Nc2ccc(C)c(F)c2)c1 (stereo not drawn)	-4.5	0.1
CSc1ccccc1NC(=O)C(c1ccccc1)c1ccccc1	-26.4	-6.8
CCOC(=O)N1CCN(C(=O)Nc2nc(CC(=O)NCc3cccs3)cs2)CC1	-12.4	-4.0
CCn1ncc(Br)c1C(=O)Nc1cccc(C(=O)O)c1	0.0	-2.8
O=C(Nc1ccc2c(c1)OCO2)C1CCN(c2cc(N3CCCC3)ncn2)CC1	60.6*	-6.1
O=C(c1ccco1)N(CCCn1ccnc1)c1nc2c(Cl)cccc2s1	32.1	0.3
SMILES	mHTT CaM bind	Pf apPOL inh
CC(C)C1C(=O)N(Cc2cn(Cc3ccco3)nn2)CCS(=O)(=O)N1Cc1ccc(-c2ccc(F)nc2)cc1 (stereo not drawn)	60.0*	-7.3
COc1ccc(N2C(=O)C3CCCN3C2c2ccc(N(C)C)cc2)cc1Cl (stereo not drawn)	67.3*	-0.2
CCOC1=NC2Nc3ccc(Cl)cc3N(C)C2C1c1ccc([N+](=O)[O-])cc1 (stereo not drawn)	54.0*	-2.4
Brc1ccc(-c2nc3ccccc3[nH]2)o1	3.3	-8.5
Cc1ccc(NC(=O)Cc2nc(-c3ccccn3)n[nH]2)cc1F	69.1*	-12.1
CCOc1ccc(Nc2nc(-c3sc(NC(C)=O)nc3C)cs2)cc1	64.2*	8.2
CC(=O)N=C1SCCN1CC(=O)c1cccc(C(F)(F)F)c1	2.0	-1.9
CC(=O)N1CCc2cc(Br)cc(S(=O)(=O)N3CCCc4ccccc43)c21	12.0	-3.5
CCn1c(N2CCC(C(=O)Nc3ccc(OC)c(OC)c3)CC2)cc(=O)n(C)c1=O	61.8*	-1.3
CCOc1ccccc1NC(=O)c1ccc(C(C)C)cc1	-76.3	1.4
CN1C(=O)S/C(=C\c2ccccc2OCc2ccc([N+](=O)[O-])cc2)C1=O	5.0	-5.0
Oc1[nH]c(=S)sc1C=CC=CC=Nc1ccccc1	95.2*	.
CCCCSCCCNC(=O)CN1C(=O)/C(=C/c2ccc(OC)cc2)Sc2ccccc21	5.0	-14.7
O=C(c1ccc(F)cc1)N1CC(C(=O)N2CCCCC2)C(c2ccccc2)C1 (stereo not drawn)	4.2	0.5
Cc1ccc(CNC(=O)N2CC=C(c3cn(C)c4ncccc34)CC2)cc1	25.0	3.8
COc1cccc2cc(-c3csc(NC(=O)CCC(=O)N4CCCC(C)C4)n3)c(=O)oc12 (stereo not drawn)	3.0	5.6
CCn1nc(-c2ccccn2)nc2c(=O)n(C)c(=O)nc1-2	84.0*	5.5
Cc1nc(N)sc1-c1csc(Nc2cccc(O)c2)n1	51.4*	1.0
COc1ccc(OCC(=O)Nc2ccc(-n3nncc3-c3ccc(OC)cc3)cc2)cc1	19.0	-0.2
O=C(NCc1ccc(F)cc1Cl)c1cc2c(s1)CCN(C(=O)c1ccccc1)C2	-7.6	-5.8
